MCF10A rereplic = A quantitative high throughput screen for small molecules that induce DNA re-replication in MCF 10a normal breast cells | MCF 10A DNA re-replication, Hoechst nuclear intensity, 48 h | Potency, µM (top dose mostly 46.1 µM), without a hit: at the highest dose activity, positive = re-replication, hits mostly activators | 350,000 tested, 2.9% active; also: potency is read from the fitted curve at half-maximal effect; % of control where 0% means no effect; nearly all actives have a fitted effect of over 50% in size
KCNH2 3.1 block = qHTS for Inhibitors of KCHN2 3.1: Mutant qHTS; activity change, % (tested at about 1.8 µM); U2OS KCNH2 3.1, thallium flux FluxOr; hits give low values; AID 720553, 2013; 340,000 tested, 0.95% active;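 active = maximum activity change below -70%; inconclusive = maximum activity change from -70% to -50%; inactive = maximum activity change above -50%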;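 also: thallium influx rate constant from kinetic fluorescence after stimulation buffer; % is scaled to controls: 0 for no effect and ±100 for the full control effect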
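Thallium flux read-out: FluxOr dye with Red40 quencher in HBSS/HEPES, 45 min at RT. Rate constants from kinetic reads were normalized to positive and negative DMSO controls. Cells: U2OS virally expressing the 3.1 isoform.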
SW480 rerep = A quantitative high throughput screen for small molecules that induce DNA re-replication in SW480 colon adenocarcinoma cells | SW480 DNA re-replication, Hoechst DNA content imaging, 48 h | Potency, µM (top dose mostly 46.1 µM), inactives show top-dose re-replication activation, actives largely listed as activators | 340,000 tested, 1.8% active; also: potency is read from the fitted curve at half-maximal effect; % of control where 0% means no effect; nearly all actives have a fitted effect of over 55% in size
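Hoechst fluorescence of nuclei (405 nm excitation, 500-530 nm emission) measured by plate-scanning imager after 48 hr compound exposure at 37 C; re-replication scored as increased number of nuclei with elevated intensity.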
hERG WT inh = qHTS for Inhibitors of KCHN2 3.1: Wildtype qHTS; U2OS, BacMam KCNH2, thallium flux FluxOr; hits give low values; activity change, % at 1.84 µM; AID 720551, 2013; 340,000 tested, 0.37% active;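 active = maximum activity change below -70%; inconclusive = maximum activity change between -70% and -50%; inactive = maximum activity change above -50%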; also: % is scaled to controls: 0 for no effect and ±100 for the full control effect
Target sequence (Q12809 whole entry, looked up): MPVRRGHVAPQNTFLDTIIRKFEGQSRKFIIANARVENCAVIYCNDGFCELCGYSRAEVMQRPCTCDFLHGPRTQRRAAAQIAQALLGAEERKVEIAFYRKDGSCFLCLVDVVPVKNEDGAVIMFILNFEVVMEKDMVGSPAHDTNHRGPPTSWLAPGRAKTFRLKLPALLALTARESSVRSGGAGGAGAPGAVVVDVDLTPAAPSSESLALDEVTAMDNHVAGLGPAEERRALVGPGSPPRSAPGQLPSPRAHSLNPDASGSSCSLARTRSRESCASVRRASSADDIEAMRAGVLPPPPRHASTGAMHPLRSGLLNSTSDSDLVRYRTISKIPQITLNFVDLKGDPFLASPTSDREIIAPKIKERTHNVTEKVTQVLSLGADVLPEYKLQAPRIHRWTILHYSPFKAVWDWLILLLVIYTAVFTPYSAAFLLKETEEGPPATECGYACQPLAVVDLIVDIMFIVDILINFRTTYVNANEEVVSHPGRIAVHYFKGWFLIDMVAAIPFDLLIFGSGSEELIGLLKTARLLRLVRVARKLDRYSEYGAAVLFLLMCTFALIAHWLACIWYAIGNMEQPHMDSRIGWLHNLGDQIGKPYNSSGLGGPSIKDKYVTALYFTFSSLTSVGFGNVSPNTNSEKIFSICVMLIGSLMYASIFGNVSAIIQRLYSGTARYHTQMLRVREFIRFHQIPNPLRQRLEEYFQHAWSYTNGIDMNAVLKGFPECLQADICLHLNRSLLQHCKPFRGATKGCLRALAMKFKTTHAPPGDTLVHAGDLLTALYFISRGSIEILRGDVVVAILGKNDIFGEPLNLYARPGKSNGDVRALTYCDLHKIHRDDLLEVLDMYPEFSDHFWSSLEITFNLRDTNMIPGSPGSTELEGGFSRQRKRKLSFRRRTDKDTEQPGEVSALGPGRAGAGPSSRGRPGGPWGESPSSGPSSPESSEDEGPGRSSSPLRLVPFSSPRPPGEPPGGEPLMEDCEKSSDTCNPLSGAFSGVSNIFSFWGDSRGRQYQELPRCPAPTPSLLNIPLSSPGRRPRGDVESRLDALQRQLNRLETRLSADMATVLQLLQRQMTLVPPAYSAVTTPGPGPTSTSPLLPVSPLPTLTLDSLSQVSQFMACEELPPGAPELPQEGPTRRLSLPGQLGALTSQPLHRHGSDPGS
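U2OS cells transduced with wild-type KCNH2 virus are loaded with FluxOr dye for 45 min, and thallium flux is measured in kinetic reads before and after stimulation buffer. Rate constants are normalized to DMSO controls.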
KB-V1 MDR tox = qHTS assay for MDR1-selective chemotherapeutics: Primary screen using the drug-selected MDR subline cells KB-V1 | KB-V1 MDR cells viability, CellTiter-Glo, 72 h | AID 1347076, 2019 | Potency, µM (highest dose often 46.1 µM), hits mostly cytotoxic | 400,000 tested, 3.4% active; also: potency is read from the fitted curve at half-maximal effect; % is scaled to controls: 0 for no effect and ±100 for the full control effect; nearly all actives have a fitted effect of over 60% in size
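Luminescent ATP read-out (CellTiter-Glo, 10 min) measures survival of drug-selected KB-V1 MDR cells after 72 h, 37 degrees C compound exposure. Medium: phenol-red-free DMEM, 10% FBS. Values from fitted concentration-response curves.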
KB-3-1 cytotox = qHTS assay for MDR1-selective chemotherapeutics: Primary screen using the parental adenocarcinoma cell KB-3-1; KB-3-1 viability, CellTiter-Glo ATP luminescence, 72 h; Potency, µM (doses to about 46.1 µM), usual class: cytotoxic; 400,000 tested, 1.4% active; AID 1347075, 2019; also: potency is read from the fitted curve at half-maximal effect; % is scaled to controls: 0 for no effect and ±100 for the full control effect; nearly all actives have a fitted effect of over 60% in size
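Cytotoxicity in the drug-sensitive parental line KB-3-1 was scored as loss of CellTiter-Glo luminescence following 72 h incubation with compound. Values come from curve fitting of normalized concentration-response data.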
Starred values were filed as active, the others as inactive; i = inactive; ? = inconclusive; / = no result shown; ! = not confirmed by another sample. This is a sample that favours compounds with a hit; in the whole collection about 7.6% have one here. Unless noted, calls follow the shape of the dose curve; as a rule, active = well fitted curve in the direction sought with a large enough effect; inconclusive = small, poorly fitted or top-dose-only effect, or another doubt; inactive = no such curve, though single readings can be large; an effect the other way counts as inactive or inconclusive.

SMILES	MCF10A rereplic	KCNH2 3.1 block	SW480 rerep	hERG WT inh	KB-V1 MDR tox	KB-3-1 cytotox
Cc1cc(N)nc(C)c1C#N	?	12.0	40.1%	7.3	i	i
Cc1nn(C)c(Cl)c1S(=O)(=O)N1CCC(CO)(CCc2ccccc2)CC1	16.5%	11.4	-5.7%	-13.7	23.1µM*	?
Cc1ccc(CNc2ncnc3cc(Cl)ccc23)o1	-15.4%	-11.2	2.9%	-12.8	20.6µM*	?
COc1ccc(-c2cc3ccc(OCC(N)=O)cc3oc2=O)cc1OC	6.8%	-4.8	-0.8%	-5.6	i	i
CC(C(=O)O/N=C(\N)c1cccnc1)c1ccc([N+](=O)[O-])cc1 (configuration not stated)	-2.2%	0.9	1.1%	-7.6	?	i
Cn1c(=O)n(C)c2cc(N3CCOCC3)c(NS(=O)(=O)c3cccc(C#N)c3)cc21	/	/	/	/	i	i
O=C(NCc1ccco1)c1cc2ccc(O)cc2oc1=O	5.8µM*	-11.0	?	-1.3	i	?
COc1ccc(Cl)cc1S(=O)(=O)N1CCC(C(=O)N2CCOCC2)CC1	-4.1%	/	-1.0%	24.1	i	i
CC(NC(=O)CN(C)Cc1nc2ccccc2c(=O)[nH]1)c1ccccc1 (configuration not stated)	-0.3%	5.9	-9.7%	1.7	i	i
CCOC(=O)C1(Cc2ccccc2)CCN(Cc2cccc(OC)c2O)CC1	20.1%	-18.1	-0.4%	28.5	?	?
Oc1c(C(Nc2ccccn2)c2ccccc2)ccc2cccnc12 (configuration not stated)	/	/	/	/	i	i
O=[N+]([O-])c1cc(-n2cnnn2)ccc1N1CCC(Cc2ccccc2)CC1	23.8%	-80.9*	?	4.4	23.1µM*	i
O=c1[nH]c(=S)[nH]c2c1[C@H](CCc1cccc(Cl)c1)O[C@H](C1CCCC1)C2	/	/	/	/	i	i
COc1cc(Cl)c(CC(=O)c2c[nH]c3ccccc23)cc1OC	18.8%	6.0	-1.4%	-3.5	?	13µM*
COc1cc(C(=O)NCCN2CCN(C(=O)c3cc(OC)c(OC)c(OC)c3)CC2)cc(OC)c1OC	-3.2%	4.2	-24.9%	10.5	i	i
CC(C)(C)c1ccc(/C=C2\Oc3cc(O)ccc3C2=O)cc1	20.6µM*	-20.1	20.6µM*	2.3	i	16.4µM*
COc1ccccc1N(CC(=O)Nc1ccccc1C(=O)N1CCOCC1)S(C)(=O)=O	-1.3%	-4.8	3.4%	-9.6	i	i
CNc1c([N+](=O)[O-])cnn1-c1ccc(C)cc1	-0.5%	9.7	-12.0%	8.2	?	i
Cc1ccc(-c2csc3nc(SCC(=O)N(C)C)n(Cc4ccccc4)c(=O)c23)cc1	?	-73.8*	22.0%	0.7	i	?
CCOC(=O)C1CCCN(Cc2cc(Br)c(OC)cc2OC)C1 (configuration not stated)	1.5%	8.3	-1.2%	6.9	10.3µM*	i
COc1cc2ccc(=O)oc2c(O[C@@H]2O[C@H](CO)[C@@H](O)[C@H](O)[C@H]2O)c1O	16.4µM*	-27.2	8.2µM*!	-4.1	i	i
N=C1SCC(=O)N1c1ncc(Cc2cccc(Cl)c2)s1	11.6µM*	-3.7	?	-1.2	?	i
CCc1ccc(-c2nc(CN3CCC(C(=O)N4CCN(c5ccccc5)CC4)CC3)c(C)o2)cc1	?	-46.2	?	-24.3	8.2µM*	i
COc1ccc(CC(=O)NCC(=O)NC(Cc2ccccc2)C(=O)O)cc1 (configuration not stated)	0.1%	2.8	-3.1%	-0.8	i	i
COc1ccc(C(=O)C(CCCCC(CN(C)C)C(=O)c2ccc(OC)cc2)CN(C)C)cc1 (configuration not stated)	?	-5.9	?	-0.1	13µM*	i
SMILES	MCF10A rereplic	KCNH2 3.1 block	SW480 rerep	hERG WT inh	KB-V1 MDR tox	KB-3-1 cytotox
CCOc1ccc(C(=O)c2ccc(OCC)c(N)c2)cc1N	18.4µM*	-1.8	?	-7.2	i	?
Cc1cccc(Nc2cnn(C34CC5CC(CC(CC(=O)O)(C5)C3)C4)c(=O)c2Cl)c1	-22.0%	-7.5	-13.5%	7.3	i	i
Cc1ccc(CNC(=O)c2ccc3c(c2)NC(=O)CS3)cc1	-1.1%	-2.1	-10.5%	-6.7	i	i
N/C(=N\OC(=O)/C=C/c1ccccc1)c1ccccn1	-7.5%	/	-8.2%	-11.3	i	i
Cc1nn(-c2cc(N3CCCCCC3)ccc2[N+](=O)[O-])c(=O)c2ccccc12	11.7%	18.5	10.5%	-2.8	3.66µM*	i
Cc1cccc(N2CCN(C(c3ccccc3)c3nnnn3C(C)(C)C)CC2)c1C (configuration not stated)	17.6%	-15.7	?	2.7	9.2µM*	?
CCN1CCN(S(=O)(=O)c2ccc(S(=O)(=O)NC3CC3)cc2)CC1	0.3%	-0.4	?	-4.7	i	i
O=C(Nc1cccc(-c2cn3c(n2)SCC3)c1)c1ccc(Br)o1	-0.2%	-2.1	-21.4%	3.5	i	i
Cc1sc2ccccc2[n+]1CCCCBr	/	/	/	/	i	i
CC(=O)Nc1cccc(-c2nnc(-c3ccccc3)o2)c1	-12.4%	7.0	-2.2%	9.0	?	i
Cc1ccc(OCCCN2C(=O)C(=O)c3cc(C)ccc32)cc1	20.6µM*	16.2	23.1µM*	-6.0	i	?
CCOC(=O)c1c(C)[nH]c(C(=O)NNC(=O)c2ccccc2F)c1C	0.0%	9.0	2.1%	-6.6	i	i
COc1ccc(OC)c(/C=N\Nc2nccs2)c1	1.8%	5.9	-1.1%	-3.5	i	i
Cc1cccc(Oc2cc(NC(=O)c3ccccc3)cc([N+](=O)[O-])c2)c1	24.2%	-23.3	-1.0%	-13.9	?	i
CN(C)c1cc(-c2ccc(Cl)c(Cl)c2)oc(=O)c1Cl	?	-97.8*	11.7%	2.1	i	i
CSc1ccc(/C=C2\C=Cc3ccc([N+](=O)[O-])cc32)cc1	/	/	/	/	?	i
Cc1nc(Cl)c(C(=O)NC(=O)Nc2cccc(C(F)(F)F)c2)c(C)c1[N+](=O)[O-]	17.8%	-2.4	?	2.1	?	10µM*

Source: PubChem BioAssay (National Center for Advancing Translational Sciences (NCATS))
